Data on 40 compounds can be found in PubChem BioAssay (NCATS).

Results filed as inconclusive are left out. Where a call stands in place of a potency, no number is given. Activity calls are given as the source filed them. Calls follow the shape of the dose curve; as a rule, active = well fitted cell-killing curve with a large enough effect; inconclusive = small, poorly fitted or top-dose-only effect; inactive = flat fitted curve, though single readings scatter.
Potency is read from the fitted curve at half-maximal effect.

A short description of this assay: qHTS of pediatric cancer cell lines to identify multiple opportunities for drug repurposing: Primary screen for TC32 cells (AID 1347089). Also: nearly all actives have a fitted effect of over 60% in size. The conditions noted are these: TC32 Ewing sarcoma viability, CellTiter-Glo luminescence, 48 h; series mostly up to 45.8 µM. The text has this: Drug repurposing or repositioning has been offered as a strategy for drug development in oncology programs. This approach has special potential for childhood cancers and other rare or orphan diseases, where the expected return on new drug development has been a disincentive to pharmaceuticals.
In this project we exploit the poly-pharmacology of drugs to discover new indications via phenotypic screening of a panel of 19 well-characterized cell lines derived from solid tumors seen in children and adolescents. The goal is to identify approved drugs with previously unrecognized anticancer properties that has the potential to reveal new mechanisms and biological processes involved in carcinogenesis or drug resistance. We employed a titration-based paradigm (quantitative high-throughput screening or qHTS), where all compounds were tested at multiple concentrations for their effect on cell viability. Concentration-response curves (CRCs) were derived directly from the primary screen, and both potency and efficacy values were used to identify compounds with robust bioactivity profiles. We screened the NIH Chemical Genomics Center (NCGC) Pharmaceutical Collection (NPC) and Mechanism Interrogation Plate (MIPE) small molecule collections of approved and investigational compounds against these cell lines; and measured metabolically active cells after 48 hours of compound treatment as a proxy for cell viability.
Assay Submitter: Nathalia J. Martinez, National Center for Advancing Translational Sciences, National Institutes of Health, Rockville, MD, USA; email: natalia.martinez@nih.gov
[1] Shen, M et al. Quantitative high-throughput phenotypic screening of pediatric cancer cell lines identifies multiple opportunities for drug repurposing. Oncotarget 2017 Dec 19;9(4):4758-4772. PMID 29435139.
The cells were obtained from University of North Carolina (UNC), Pediatric Preclinical Testing Program (PPT), and Coriell Institute (CI).
qHTS cell viability assay:
Cells were assayed in growth media at a density of 500-1,000 cells/well. Five microliters of cells were dispensed into 1,536-well, white, solid-bottom, TC-treated plates (Greiner Bio One) using a multidrop dispenser and incubated at 37 degrees C, 5% CO2, under a humidified atmosphere for 5 hours. Twenty-three nanoliters of compounds and controls (neutral control DMSO or positive control bortezomib at final concentration of 2.3 uM) were subsequently transferred by Kalypsys pintool. For primary screens, the MIPE collection was tested at 11-point dilutions (final concentrations range from 0.78 nM to 46 µM) and the NPC collection at 8-point dilutions (final concentrations range from 0.59 nM to 46 µM). Compounds tested in follow-up screens were assayed at 11-point dilutions. Cells were incubated for 48 hours, followed by addition of 3 uL of CellTiter-Glo (Promega). After a 15min incubation at room temperature, samples were analyzed for luminescence intensity using a ViewLux High-throughput CCD imager equipped with clear filters.
Background: In qHTS, concentration-response curves come from the screen itself.
As for `CCOC(=O)N1c2ccc(C(F)(F)F)cc2[C@@H](N(Cc2cc(C(F)(F)F)cc(C(F)(F)F)c2)C(=O)OC)C[C@H]1CC`, the Potency result is “inactive”. Take `CCC(=C(CC)c1ccc(O)cc1)c1ccc(O)cc1`: the Potency result is “inactive”.

Consider `CN(C)CCOc1cc(-c2cn[nH]c2)ccc1NC(=O)C1COc2ccccc2O1` (stereo not given), for which the Potency entry is “inactive”. `CC[C@@H]([C@H](C)O)n1ncn(-c2ccc(N3CCN(c4ccc(OCC5CO[C@@](Cn6cncn6)(c6ccc(F)cc6F)C5)cc4)CC3)cc2)c1=O` (stereo not given in full): the Potency result is “inactive”. As for `Oc1ccc(C=Cc2cc(O)cc(O)c2)cc1`, the Potency result was “inactive”. As to `C[C@@H](O)[C@H]1C(=O)N2C(C(=O)OCOC(=O)C(C)(C)C)=C(SC3CN(C4=NCCS4)C3)[C@H](C)[C@H]12`, the Potency entry was “inactive”. As to `C[C@@]1(c2cc(-c3cncnc3)c(F)cc2F)CCSC(N)=N1`, the Potency entry was “inactive”.

With `CC(=O)OCC(=O)[C@@]1(O)CC[C@H]2[C@@H]3CCC4=CC(=O)C=C[C@]4(C)[C@@H]3[C@@H](O)C[C@@]21C`, the Potency entry is “inactive”. The result for `Nc1ccc(-c2ccc3ncc4ccc(=O)n(-c5cccc(C(F)(F)F)c5)c4c3c2)cn1` reads 10.4 nM (active); that for `CCn1c(-c2nonc2N)nc2cncc(CNC3CCNCC3)c21`, “inactive”; that for `CCCCC[C@H](O)C=C[C@H]1[C@H](O)CC(=O)[C@H]1CC=CCCCC(=O)O`, “inactive”. As for `CC(=O)Nc1cccc(-n2c(=O)n(C3CC3)c(=O)c3c(Nc4ccc(I)cc4F)n(C)c(=O)c(C)c32)c1`, the Potency result was “inactive”. For `CCCCCCOC(=O)N=C(N)c1ccc(NCc2nc3cc(C(=O)N(CCC(=O)OCC)c4ccccn4)ccc3n2C)cc1`, the Potency entry is “inactive”. Next, `Cc1ccc(NC(=O)c2cccc(N(C)C)c2)cc1NC(=O)c1ccc(O)cc1`: 13100 nM (active); `COc1ccc(CCN(C)CCCOc2ccc(S(=O)(=O)c3[nH]c4ccccc4c3C(C)C)cc2)cc1OC`: “inactive”; `CN1C(=O)C(Cc2c[nH]c3ccccc23)NC1=S` (stereo not given): “inactive”. Take `N#Cc1ccc(Oc2ccc3c(c2)COB3O)cc1`: the Potency result was “inactive”. Next, `Cc1ccc2c(=O)c3cccc(CC(=O)O)c3oc2c1C`: “inactive”. For `O[C@@H](COc1cccc2ncccc12)CN1CCN(C2c3ccccc3[C@@H]3[C@H](c4ccccc42)C3(F)F)CC1` (stereo not given in full), the Potency result was “inactive”. Consider `C=CC[N+]1([C@H]2C[C@H]3[C@@H]4CC[C@H]5C[C@H](O)[C@@H](N6CCOCC6)C[C@]5(C)[C@@H]4CC[C@]3(C)[C@H]2OC(C)=O)CCCC1`, for which the Potency result is “inactive”. Turning to `O=C(NCCCCN1CCOCC1)c1cc2ccccc2o1`, the Potency entry was “inactive”. On to `Cc1ccccc1C(=O)c1ccc(Nc2ccc(Br)cc2N)cc1Cl`, for which the Potency entry is “inactive”. Next, `COc1cc2ncn(-c3cc(OCc4ccccc4S(C)(=O)=O)c(C#N)s3)c2cc1OC`: “inactive”. Next, `NCC1CCC(C(=O)O)CC1` (stereo not given): “inactive”; `CN1C(=O)C[C@H](C(=O)N[C@@H](Cc2cnc[nH]2)C(=O)N2CCC[C@@H]2C(N)=O)NC1=O`: “inactive”; `C[C@H](c1ccc(F)cc1CCCC(=O)O)N(c1cc(F)ccc1F)S(=O)(=O)c1ccc(Cl)cc1`: “inactive”. Next, `Cc1ccc(C(=O)N(CCCN)[C@@H](c2oc3cc(Cl)ccc3c(=O)c2Cc2ccccc2)C(C)C)cc1`: 3.3 nM (active); `CCN(CCO)CCCOc1ccc2c(Nc3cc(CC(=O)Nc4cccc(F)c4)[nH]n3)ncnc2c1`: 330 nM (active); `Cc1ccc(S(=O)(=O)Nc2nc3ccccc3nc2Nc2ccc3nsnc3c2)cc1`: “inactive”. For the compound `Cc1cc(OCCCS(C)(=O)=O)cc(C)c1-c1cccc(COc2ccc3c(c2)OC[C@H]3CC(=O)O)c1`, the Potency result was “inactive”. Take `Cc1ccccc1-n1c(Cn2nc(-c3cccc(O)c3)c3c(N)ncnc32)nc2cccc(C)c2c1=O`: the Potency result is “inactive”. On to `Cc1nc(C(=O)NCC(=O)O)c(O)c2ccc(Oc3ccccc3)cc12`, for which the Potency entry was “inactive”. With `CC[C@H](C)C(=O)O[C@H]1C[C@H](O)C=C2C=C[C@H](C)[C@H](CC[C@@H](O)C[C@@H](O)CC(=O)O)[C@H]21`, the Potency result is “inactive”. `CN(CC=CC#CC(C)(C)C)Cc1cccc2ccccc12`: the Potency result is “inactive”. In the case of `O=C(CC12CC3CC(CC(C3)C1)C2)Nc1cccc2nc(NCCNCCO)ccc12`, the Potency result was “inactive”. For `CN(C)CCOc1ccc(-c2nc(-c3ccc4c(c3)CCC4=NO)c(-c3ccncc3)[nH]2)cc1`, the Potency entry is “inactive”. Take `COc1ccc(-c2ccc3ncc4c(c3c2)n(-c2ccc(N3CCNCC3)c(C(F)(F)F)c2)c(=O)n4C)cn1`: the Potency was 16.5 nM (active). On to `CC1CNc2c(cccc2S(=O)(=O)N[C@@H](CCCN=C(N)N)C(=O)N2CC[C@@H](C)C[C@@H]2C(=O)O)C1` (stereo not given in full), for which the Potency entry was “inactive”.

`CC1C(=O)OC2C(O)C34C5CC(C(C)(C)C)C36C(OC(=O)C6O)OC4(C(=O)O5)C12O` (stereo not given): the Potency result was “inactive”. Next, `CCNC(=O)c1noc(-c2cc(C(C)C)c(O)cc2O)c1-c1ccc(CN2CCOCC2)cc1`: 165 nM (active).
